Several values for one entry are separate records, joined by “and”; a condition that tells them apart may be missing. Equal entries are not always repeated. About 79,000 compounds went through this panel and 15% of them were active in at least one assay; those are over-represented in the sample as a whole. A number with no mark means an inactive call. Activity calls are given as the source filed them. Cut-off read from the data, not from the text of the source: active = growth inhibition above about 70%; inactive = the rest.
Key:
[1] = NCI Yeast Anticancer Drug Screen. Data for the rad50 strain (AID 155);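 note: 0% = growth of vehicle-only cultures of the same strain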; details: S. cerevisiae rad50 strain growth inhibition, stronger effect = higher value
Procedure, shortened: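 Vehicle-treated cultures provide the reference for the growth inhibition reported for compound-exposed, repair-deficient yeast.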

[2] = NCI Yeast Anticancer Drug Screen. Data for the mec2-1 strain (AID 157); details: S. cerevisiae mec2-1 strain, stronger effect = higher value
Procedure, shortened: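 Using mec2-1 yeast: add compound, measure growth, express inhibition versus vehicle-treated cultures.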

[3] = NCI Yeast Anticancer Drug Screen. Data for the sgs1 mgt1 strain (AID 161);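 note: 0% = growth of cultures given vehicle only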; details: S. cerevisiae sgs1 mgt1 strain, stronger effect = higher value
Procedure, shortened: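 Percent growth inhibition was derived by comparing compound-exposed mutant yeast with vehicle-exposed cultures. The strain carries alterations in DNA damage repair.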

[4] = NCI Yeast Anticancer Drug Screen. Data for the cln2 rad14 strain (AID 165);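 note: 0% = growth equal to vehicle treated cultures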; details: S. cerevisiae cln2 rad14 strain, stronger effect = higher value
Procedure, shortened: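 Yeast strain cln2 rad14, bearing defects in cell cycle control and DNA repair, serves as the test system; values reflect growth inhibition compared with vehicle.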

[5] = NCI Yeast Anticancer Drug Screen. Data for the bub3 strain (AID 167); details: S. cerevisiae bub3 mutant strain, stronger effect = higher value
Procedure, shortened: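 Mutant yeast screening strain plus compound; vehicle-treated cultures serve as the 0% inhibition reference.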

[6] = NCI Yeast Anticancer Drug Screen. Data for the mlh1 rad18 strain (AID 175); details: S. cerevisiae mlh1 rad18 strain growth inhibition, stronger effect = higher value
Procedure, shortened: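 Steps: expose repair-defective yeast to compound; measure growth; express inhibition against vehicle-treated controls.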

[7] = at 5.0 µM (retest, dose inferred, filed as 0.5)
[8] = at 50.0 µM (retest, dose inferred, filed as 5.0)

SMILES | growth inhibition [1, 7] | growth inhibition [1, 8] | growth inhibition ([1]; at 50.0 µM) | growth inhibition [2, 7] | growth inhibition [2, 8] | growth inhibition ([2]; at 50.0 µM) | growth inhibition [3, 7] | growth inhibition [3, 8] | growth inhibition ([3]; at 50.0 µM) | growth inhibition [4, 7] | growth inhibition [4, 8] | growth inhibition ([4]; at 50.0 µM) | growth inhibition [5, 7] | growth inhibition [5, 8] | growth inhibition ([5]; at 50.0 µM) | growth inhibition [6, 7] | growth inhibition [6, 8] | growth inhibition ([6]; at 50.0 µM)
CC(=O)O[C@H]1CC[C@H]2[C@@H]3CCC4=CC(=O)CC[C@@H]4[C@H]3CC[C@]12C | 2% | 93% (active) | 96.8% (active) | -1% | 92% (active) | 93.5% (active) | -4% | 91% (active) | 97.8% (active) | -3% | 39% | 14.8% | 1% | 84% (active) | 76.2% (active) | 0% | 89% (active) | 97.3% (active)
[C-]#[O+].[C-]#[O+].[C-]#[O+].[CH3][Sn]([c]1ccccc1)[c]1ccccc1.[Co].c1ccc([PH+](c2ccccc2)c2ccccc2)cc1 | 99% (active) | 99% (active) | 99.5% (active) | 99% (active) | 100% (active) | 99.5% (active) | 99% (active) | 100% (active) | 99.5% (active) | 99% (active) | 99% (active) | 99% (active) | 99% (active) | 99% (active) | 99.5% (active) | 99% (active) | 99% (active) | 99.3% (active)
O=C(CCCC(=O)NNC(=O)Nc1cccc(S(=O)(=O)F)c1)NNC(=O)Nc1cccc(S(=O)(=O)F)c1 | 1% | 3% | 73.2% (active) | 11% | 20% | 72.3% (active) | 3% | -19% | 80% (active) | -8% | -8% | 52.7% | -6% | -1% | 84.3% (active) | 9% | 33% | 72.8% (active)
CC1(C)CC(=O)C([Se]C2=C(O)CC(C)(C)CC2=O)=C(O)C1 | 96% (active) | 99% (active) | 99.6% (active) | 91% (active) | 99% (active) | 99.8% (active) | 86% (active) | 99% (active) | 99.8% (active) | 35% | 99% (active) | 99.4% (active) | 40% | 99% (active) | 99.6% (active) | 94% (active) | 99% (active) | 99.3% (active)
O=C1N[C@@H]2C(=C[C@H](O)[C@@H](O)[C@H]2O)c2cc3c(c(O)c21)OCO3 | 41% | 82% (active) | 3.8% | 41% | 82% (active) | -19% | 53% | 84% (active) | 18.1% | 60% | 83% (active) | 0.2% | 53% | 78% (active) | -3.1% | 41% | 84% (active) | 6.3%
Fc1ccc(NP(=S)(Nc2ccc(F)cc2F)Nc2ccc(F)cc2F)c(F)c1 | 33% | 99% (active) | 99.2% (active) | 42% | 99% (active) | 99.3% (active) | 39% | 99% (active) | 99% (active) | 56% | 99% (active) | 98.7% (active) | 26% | 99% (active) | 98.8% (active) | 30% | 98% (active) | 99.2% (active)
Oc1c(Cl)c(Cl)c(Cl)c(Cl)c1Cl (tested in a mixture with another compound) | 56% and 41% and 27% | 99% (active) | 99.2% (active) and 99% (active) and 98.8% (active) | 28% and 24% and -7% | 99% (active) and 100% (active) | 99.4% (active) and 99.2% (active) and 99.7% (active) | 58% and 44% and 23% | 99% (active) | 99.4% (active) and 99.3% (active) and 99.2% (active) | 42% and 28% and 16% | 99% (active) and 98% (active) | 97.2% (active) and 99.2% (active) and 98.5% (active) | 30% and 29% and 1% | 99% (active) | 99.5% (active) and 99.3% (active) | 56% and 46% and 23% | 99% (active) | 99.2% (active) and 99% (active)
CCCOc1ccc(/C=C/[N+](=O)[O-])cc1 | 11% | 17% | 52.3% | -1% | 17% | 96.3% (active) | -1% | 11% | 50.9% | 1% | 20% | 93.5% (active) | -1% | 13% | 37% | 3% | 11% | 36%
O=[N+]([O-])c1c(Cl)sc(Cl)c1[N+](=O)[O-] | 99% (active) | 99% (active) | 99.7% (active) | 100% (active) | 100% (active) | 99.7% (active) | 99% (active) | 99% (active) | 99.5% (active) | 99% (active) | 99% (active) | 99.8% (active) | 100% (active) | 100% (active) | 99.7% (active) | 99% (active) | 99% (active) | 99.7% (active)
CC(Br)CN1CCOCC1 (stereo not given) | 91% (active) | 97% (active) | 94.2% (active) | 25% | 98% (active) | 96.8% (active) | 58% | 94% (active) | 67.7% | 14% | 66% | 12.8% | -10% | 36% | 2.6% | 66% | 97% (active) | 96.2% (active)
CCC1CC2C3Cc4ccc(OC)c(O)c4C2(CCN3C)CC1=O (stereo not given) | 6% | 3% | -6.45% | -12% | -2% | -6% | 19% | 9% | -8% | 14% | 11% | -5.3% | 24% | 19% | -1.25% | 9% | 9% | -7.5%
COc1cc(OC)c(OC)cc1/C=C/[N+](=O)[O-] | 35% | 64% | 85.9% (active) | 24% | 85% (active) | 90.9% (active) | 46% | 85% (active) | 90.8% (active) | 9% | 39% | 77.8% (active) | 12% | 67% | 94.8% (active) | 71% (active) | 91% (active) | 92% (active)
CCCCCCNC(=O)CI | -3% | 88% (active) | 42.7% | -2% | 91% (active) | 75.2% (active) | -5% | 87% (active) | 16.7% | -1% | 46% | -17.4% | 5% | 84% (active) | 59.2% | -3% | 93% (active) | 50.4%
O=C(CBr)OCc1ccccc1 | 96% (active) and 98% (active) | 99% (active) | 99.5% (active) | 98% (active) and 99% (active) | 99% (active) and 100% (active) | 99.8% (active) | 97% (active) and 100% (active) | 99% (active) and 100% (active) | 99.7% (active) | 84% (active) and 93% (active) | 99% (active) | 99.4% (active) | 97% (active) and 99% (active) | 99% (active) | 99.4% (active) | 99% (active) | 99% (active) | 99.4% (active)
CCC1(O)C(=O)OCc2c1cc1n(c2=O)Cc2cc3ccc(C#N)cc3nc2-1 (stereo not given) | 71% (active) | 57% | 51% | 11% | -6% | -20.8% | 11% | -132% | -30.6% | 10% | -5% | -16.7% | -6% | -63% | -4.05% | 10% | -9% | -15.6%

Reference: PubChem BioAssay (NCI)
